From PubChem BioAssay (NCI)
This is part of a sample that, as a whole, favours compounds with a hit. Of some 79,000 tested, about 15% had one in any assay. The source made the active and inactive calls. No stated cut-off is given here; in the data, active means growth inhibition above about 70%; inactive means the rest.

Columns and labels:
[1] = NCI Yeast Anticancer Drug Screen. Data for the rad50 strain (AID 155);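 further: 0% = growth of vehicle-only cultures of the same strain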; settings: S. cerevisiae rad50 strain growth inhibition, active compounds read high
Procedure, shortened: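 Compounds were tested on a yeast strain with an engineered DNA damage repair alteration; the reported value is growth inhibition normalised to vehicle treatment.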

[2] = NCI Yeast Anticancer Drug Screen. Data for the mec2-1 strain (AID 157); settings: S. cerevisiae mec2-1 strain, active compounds read high
Procedure, shortened: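 Vehicle-treated cultures served as reference for growth inhibition of compound-exposed mec2-1 yeast.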

[3] = NCI Yeast Anticancer Drug Screen. Data for the sgs1 mgt1 strain (AID 161);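 further: 0% = growth of cultures given vehicle only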; settings: S. cerevisiae sgs1 mgt1 strain, active compounds read high
Procedure, shortened: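 Genetically altered yeast, compound exposure, growth inhibition relative to vehicle.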

[4] = NCI Yeast Anticancer Drug Screen. Data for the cln2 rad14 strain (AID 165);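 further: 0% = growth equal to vehicle treated cultures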; settings: S. cerevisiae cln2 rad14 strain, active compounds read high
Procedure, shortened: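 Each compound was tested on cln2 rad14 yeast. Inhibition of growth was calculated against vehicle-exposed controls.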

[5] = NCI Yeast Anticancer Drug Screen. Data for the bub3 strain (AID 167); settings: S. cerevisiae bub3 mutant strain, active compounds read high
Procedure, shortened: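 Growth of a checkpoint-deficient yeast mutant is measured after compound exposure. Values represent inhibition relative to vehicle.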

[6] = NCI Yeast Anticancer Drug Screen. Data for the mlh1 rad18 strain (AID 175); settings: S. cerevisiae mlh1 rad18 strain growth inhibition, active compounds read high
Procedure, shortened: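 Vehicle-treated cultures served as the reference for growth inhibition in a yeast strain carrying DNA damage repair alterations exposed to each compound.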

[7] = at 5.0 µM (retest, dose inferred, filed as 0.5)
[8] = at 50.0 µM (retest, dose inferred, filed as 5.0)

Measured: growth inhibition

CCc1nc(N)nc(N)c1-c1ccc(N(C)Cc2ccccc2)c([N+](=O)[O-])c1
inactive: [1]; [7] 10% | [1]; [8] -13% | [1]; at 50.0 µM 8.55% | [2]; [7] 7% | [2]; [8] 0% | [2]; at 50.0 µM 22.1% | [3]; [7] 37% | [3]; [8] 37% | [3]; at 50.0 µM 3.1% | [4]; [7] 31% | [4]; [8] 40% | [4]; at 50.0 µM 4.05% | [5]; [7] 52% | [5]; [8] 34% | [5]; at 50.0 µM 10.1% | [6]; [7] 8% | [6]; [8] -6% | [6]; at 50.0 µM 14.5%

Cc1cc(N=[N+]=[N-])c2cc(C3CCCCC3)ccc2n1
inactive: [1]; [7] 12% | [2]; [7] 8% | [3]; [7] 7% | [4]; [7] 8% | [4]; [8] 69% | [5]; [7] 0% | [6]; [7] -2%
active: [1]; [8] 99% | [1]; at 50.0 µM 96.5% | [2]; [8] 98% | [2]; at 50.0 µM 78.8% | [3]; [8] 99% | [3]; at 50.0 µM 97.8% | [4]; at 50.0 µM 90.3% | [5]; [8] 96% | [5]; at 50.0 µM 90.9% | [6]; [8] 99% | [6]; at 50.0 µM 96.8%

Cc1c2cc[n+]([O-])cc2c(C)c2c1oc1ccccc12
inactive: [1]; [7] 65% | [1]; at 50.0 µM 50.5% | [2]; [7] 34% | [2]; at 50.0 µM 46.6% | [3]; [7] 13% | [3]; at 50.0 µM 42.4% | [4]; [7] 23% | [4]; at 50.0 µM 50.8% | [5]; [7] 32% | [6]; [7] 22% | [6]; at 50.0 µM 55.1%
active: [1]; [8] 99% | [2]; [8] 98% | [3]; [8] 98% | [4]; [8] 99% | [5]; [8] 99% | [5]; at 50.0 µM 95.2% | [6]; [8] 98%

CCCCCCCC[N+](C)(CCCCCCCC)CCCCCCCC
inactive: [1]; [7] 51% | [2]; [7] 47% | [6]; [7] 41%
active: [1]; [8] 95% | [1]; at 50.0 µM 90.5% | [2]; [8] 91% | [2]; at 50.0 µM 92.2% | [3]; [7] 98% | [3]; [8] 97% | [3]; at 50.0 µM 93% | [4]; [7] 71% | [4]; [8] 98% | [4]; at 50.0 µM 91.7% | [5]; [7] 96% | [5]; [8] 96% | [5]; at 50.0 µM 91.7% | [6]; [8] 98% | [6]; at 50.0 µM 91.2%

Cc1ccc([S@](=O)c2occc2C=O)cc1
active: [1]; [8] 88% | [1]; at 50.0 µM 74.5% | [2]; [8] 98% | [2]; at 50.0 µM 88.5% | [3]; [8] 98% | [3]; at 50.0 µM 84.5% | [5]; [8] 98% | [6]; [8] 96% | [6]; at 50.0 µM 88.2%
inactive: [1]; [7] 37% | [2]; [7] 29% | [3]; [7] 38% | [4]; [7] 23% | [4]; [8] 43% | [4]; at 50.0 µM 13.4% | [5]; [7] 43% | [5]; at 50.0 µM 62.6% | [6]; [7] 41%

CCN(CC)CCOc1ccc(/C(C#N)=C/c2ccc3ccccc3c2)cc1
active: [1]; [8] 99% | [1]; at 50.0 µM 99.5% | [2]; [8] 99% | [2]; at 50.0 µM 99.5% | [3]; [7] 73% | [3]; [8] 100% | [3]; at 50.0 µM 99.2% | [4]; [8] 99% | [4]; at 50.0 µM 99.5% | [5]; [8] 99% | [5]; at 50.0 µM 99.4% | [6]; [8] 99% | [6]; at 50.0 µM 99.2%
inactive: [1]; [7] 38% | [2]; [7] 30% | [4]; [7] 28% | [5]; [7] 53% | [6]; [7] 35%

Cc1ccc(-c2oc(C=Nc3ccccc3)c([N+](=O)[O-])c2-c2ccc(C)cc2)cc1
active: [1]; [8] 72% | [1]; at 50.0 µM 73.3% | [2]; [8] 70% | [3]; [8] 73% | [3]; at 50.0 µM 70.9% | [4]; [8] 74% | [5]; [8] 95% | [6]; [8] 91% | [6]; at 50.0 µM 75.8%
inactive: [1]; [7] 11% | [2]; [7] 13% | [2]; at 50.0 µM 64.5% | [3]; [7] 26% | [4]; [7] 36% | [4]; at 50.0 µM 42.2% | [5]; [7] 46% | [5]; at 50.0 µM 41.7% | [6]; [7] 52%

O=[N+]([O-])c1nccn1CCCNCCCn1ccnc1[N+](=O)[O-]
inactive: [1]; [7] 27% | [1]; [8] 28% | [1]; at 50.0 µM 0.45% | [2]; [7] 0% | [2]; [8] -2% | [2]; at 50.0 µM 1.2% | [3]; [7] 15% | [3]; [8] 26% | [3]; at 50.0 µM -6.7% | [4]; [7] 24% | [4]; [8] 17% | [4]; at 50.0 µM -20.1% | [5]; [7] 8% | [5]; [8] 14% | [5]; at 50.0 µM -14.9% | [6]; [7] 24% | [6]; [8] 20% | [6]; at 50.0 µM 21.1%
